Laboratory results published in PubChem BioAssay.
For some assays here: Entries with a potency or affinity are not part of this list. Activity calls are given as the source filed them. Unless noted, no rule for the calls is given here.

How the values were obtained:
[1] = antimalarial activity against Dd2 strain (AID 2302;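 active = growth inhibition above 50% at the single 2 µM test dose, taken to imply half-maximal potency below 2 µM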;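 also: 0% = DMSO untreated growth and 100% = chloroquine plus artemisinin killed control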); conditions: P. falciparum Dd2 in RBCs, LDH growth readout, 72 h; at 2 µM; active compounds read high
[2] = HepG2 cytotoxicity, primary screen, cytotoxicity control for P. falciparum antimalarial project, cell-based, ATP luminescence (AID 2303;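 active = inhibition above 50%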;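 also: 0% = DMSO wells and 100% = digitonin-killed cells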); conditions: HepG2 viability, 24-48 h, at 10 µM, active compounds read high
[3] = target: L-lactate dehydrogenase (Plasmodium falciparum (isolate CDC / Honduras)) (UniProt Q27743); assay: PfLDH activity inhibition – cell lysate, 3D7 strain, counter-screen for P. falciparum growth inhibition project (AID 2304);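 also: 0% = vehicle and 100% = reference inhibitor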; conditions: P. falciparum 3D7 crude extract, LDH APAD/NBT absorbance; at 2 µM; active compounds read high
Sequence of L-lactate dehydrogenase (Plasmodium falciparum (isolate CDC / Honduras)) (Q27743 whole entry, looked up): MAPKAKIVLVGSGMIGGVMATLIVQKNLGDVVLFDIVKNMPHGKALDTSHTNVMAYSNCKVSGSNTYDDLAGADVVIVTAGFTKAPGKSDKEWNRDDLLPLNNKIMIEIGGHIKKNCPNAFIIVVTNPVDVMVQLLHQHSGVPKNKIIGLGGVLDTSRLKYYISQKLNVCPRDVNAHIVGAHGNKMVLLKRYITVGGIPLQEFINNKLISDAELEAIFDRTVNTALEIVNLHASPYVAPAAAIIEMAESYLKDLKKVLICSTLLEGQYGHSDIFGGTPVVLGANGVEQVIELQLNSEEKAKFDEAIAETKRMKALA

[4] = inhibition of 3D7 malaria parasite growth – strain 3D7 (AID 2306);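 also: 0% = DMSO wells and 100% = chloroquine plus artemisinin control wells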; conditions: P. falciparum 3D7 erythrocytic growth, LDH absorbance, 72 h; at 2 µM; active compounds read high
[5] = target: Calcium-dependent protein kinase 1 (Plasmodium falciparum (isolate 3D7)) (UniProt P62344); assay: PfCDPK1 kinase inhibitors, biochemical, TCAMS library (AID 1159585; cut-off not given, nearly all actives have IC50 up to about 0.98 µM;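 also: inhibitors leave more ATP so luminescence rises with inhibition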); conditions: recombinant PfCDPK1, Kinase-Glo ATP depletion luminescence
Sequence of Calcium-dependent protein kinase 1 (Plasmodium falciparum (isolate 3D7)) (P62344 whole entry, looked up): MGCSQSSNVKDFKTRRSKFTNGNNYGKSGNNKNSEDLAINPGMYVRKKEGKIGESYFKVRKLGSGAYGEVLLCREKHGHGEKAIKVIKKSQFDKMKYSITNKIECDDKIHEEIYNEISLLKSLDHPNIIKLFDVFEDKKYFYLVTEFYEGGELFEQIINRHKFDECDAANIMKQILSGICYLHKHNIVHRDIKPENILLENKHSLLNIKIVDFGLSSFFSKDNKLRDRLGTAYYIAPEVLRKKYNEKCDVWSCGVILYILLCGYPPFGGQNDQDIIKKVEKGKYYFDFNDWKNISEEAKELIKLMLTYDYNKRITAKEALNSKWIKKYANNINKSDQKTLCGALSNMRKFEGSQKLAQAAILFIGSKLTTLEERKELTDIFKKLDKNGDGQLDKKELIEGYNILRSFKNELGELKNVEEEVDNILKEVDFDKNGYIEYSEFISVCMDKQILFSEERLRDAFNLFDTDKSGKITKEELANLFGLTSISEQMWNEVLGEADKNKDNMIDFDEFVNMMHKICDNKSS

[6] = target: Plasmodium falciparum protein kinase 6 (PK6, PF3D7_1337100) (UniProt Q8IDW1); assay: PfPK6 kinase inhibitors, biochemical, TCAMS library (AID 1159586); conditions: recombinant PfPK6, Kinase-Glo ATP depletion luminescence
Sequence of Plasmodium falciparum protein kinase 6 (PK6, PF3D7_1337100) (Q8IDW1 1-305): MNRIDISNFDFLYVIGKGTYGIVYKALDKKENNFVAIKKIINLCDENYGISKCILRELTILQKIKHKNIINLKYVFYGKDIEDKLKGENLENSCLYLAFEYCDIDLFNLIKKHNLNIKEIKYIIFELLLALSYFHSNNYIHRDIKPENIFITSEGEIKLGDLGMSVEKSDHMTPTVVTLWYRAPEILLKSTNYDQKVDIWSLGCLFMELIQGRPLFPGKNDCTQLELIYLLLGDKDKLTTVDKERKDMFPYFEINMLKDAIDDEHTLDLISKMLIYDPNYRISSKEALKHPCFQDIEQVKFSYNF

[7] = target: Protein kinase 7 (PK7), Plasmodium falciparum 3D7 (PF3D7_0213400) (UniProt Q7YTF7); assay: inhibition of Plasmodium PK7 catalytic activity – biochemical, TCAMS antimalarial set, Kinase-Glo luminescence (AID 1159587); conditions: recombinant PfPK7, Kinase-Glo ATP depletion luminescence
Sequence of Protein kinase 7 (PK7), Plasmodium falciparum 3D7 (PF3D7_0213400) (Q7YTF7 1-343): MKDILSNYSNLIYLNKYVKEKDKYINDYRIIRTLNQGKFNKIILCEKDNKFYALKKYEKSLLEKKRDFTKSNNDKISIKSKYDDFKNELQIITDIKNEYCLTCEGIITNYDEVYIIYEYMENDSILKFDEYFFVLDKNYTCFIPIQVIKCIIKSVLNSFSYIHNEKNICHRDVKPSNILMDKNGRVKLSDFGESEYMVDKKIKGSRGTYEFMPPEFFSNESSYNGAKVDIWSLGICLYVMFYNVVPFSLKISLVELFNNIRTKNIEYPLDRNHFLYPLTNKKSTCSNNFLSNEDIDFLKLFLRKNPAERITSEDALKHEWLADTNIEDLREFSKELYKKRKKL

[8] = target: Calcium-dependent protein kinase 4 (Plasmodium falciparum (isolate 3D7)) (UniProt Q8IBS5); assay: PfCDPK4 kinase inhibitors, biochemical, TCAMS library (AID 1159588; cut-off not given, nearly all actives have IC50 up to about 0.91 µM); conditions: recombinant PfCDPK4, Kinase-Glo ATP depletion luminescence
Sequence of Calcium-dependent protein kinase 4 (Plasmodium falciparum (isolate 3D7)) (Q8IBS5 whole entry, looked up): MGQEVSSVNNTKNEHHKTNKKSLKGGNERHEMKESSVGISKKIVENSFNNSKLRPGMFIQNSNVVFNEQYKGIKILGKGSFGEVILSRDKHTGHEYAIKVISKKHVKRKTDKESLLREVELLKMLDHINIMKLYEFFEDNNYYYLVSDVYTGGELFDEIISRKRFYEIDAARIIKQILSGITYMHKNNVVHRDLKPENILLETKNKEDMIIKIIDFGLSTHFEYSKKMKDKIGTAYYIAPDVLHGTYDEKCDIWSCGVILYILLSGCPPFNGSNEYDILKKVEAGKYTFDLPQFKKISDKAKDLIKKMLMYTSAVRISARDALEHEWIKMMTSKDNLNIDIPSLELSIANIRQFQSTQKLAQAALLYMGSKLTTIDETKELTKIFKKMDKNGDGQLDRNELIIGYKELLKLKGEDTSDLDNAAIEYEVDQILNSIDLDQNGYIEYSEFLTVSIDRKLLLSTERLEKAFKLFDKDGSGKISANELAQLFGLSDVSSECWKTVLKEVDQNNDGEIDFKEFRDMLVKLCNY

CCc1ccccc1-c1csc(C(=O)NCC2CCN(Cc3ccc(C(C)(C)C)cc3)C2)c1 (stereo not given)
inactive: growth inhibition [1] 15% | inhibition [2] 25% | inhibition [3] -2% | outcome [5] | outcome [6] | outcome [7] | outcome [8]
active: growth inhibition [4] 90%

COc1ccc(C2C(C(=O)Nc3cc(OC)c(OC)c(OC)c3)c3cc(OC)c(OC)cc3C(=O)N2C)cc1 (stereo not given)
active: growth inhibition [1] 100% | growth inhibition [4] 98%
inactive: inhibition [2] 9% | inhibition [3] 2% | outcome [5] | outcome [6] | outcome [7] | outcome [8]

COc1ccc2nccc([C@@H](O)CN3CCC(NC(=O)[C@@H]4Cc5ccccc5CN4C(=O)OC(C)(C)C)CC3)c2c1
inactive: inhibition [2] 15% | inhibition [3] 4% | outcome [5] | outcome [6] | outcome [7] | outcome [8]
active: growth inhibition [1] 61% | growth inhibition [4] 92%

CCN(CCCN1CCCCC1)c1cc(C)nc(Nc2ccc(Cl)cc2C)n1
inactive: growth inhibition [1] 46% | inhibition [2] 44% | inhibition [3] 2% | outcome [5] | outcome [6] | outcome [7] | outcome [8]
active: growth inhibition [4] 95%

Cc1cc(N[C@@H](Cc2ccccc2)C(=O)NC2CCCC2)nc(NCC2CCCCC2)n1
inactive: inhibition [2] 18% | inhibition [3] 4% | outcome [5] | outcome [6] | outcome [7] | outcome [8]
active: growth inhibition [1] 96% | growth inhibition [4] 101%

Cc1ccc(NC(=O)c2ccc(CN3CCCN(CC4CCCCC4)CC3)cc2)cc1F
inactive: inhibition [3] -2% | outcome [5] | outcome [6] | outcome [7] | outcome [8]
active: growth inhibition [1] 61% | inhibition [2] 51% | growth inhibition [4] 92%

CC1(C)N=C(N)N=C(N)N1OCc1cccc(C#N)c1
inactive: growth inhibition [1] 2% | inhibition [3] 5% | outcome [5] | outcome [6] | outcome [7] | outcome [8]
active: inhibition [2] 57% | growth inhibition [4] 94%

CC(O)C1CCCCN1C(=O)c1ccc(-c2ccc(-c3nc4ccccc4[nH]3)s2)cc1 (stereo not given)
active: growth inhibition [1] 98% | growth inhibition [4] 101%
inactive: inhibition [2] 33% | inhibition [3] -2% | outcome [5] | outcome [6] | outcome [7] | outcome [8]

O=C(NC1CCN(Cc2ccccc2)CC1)c1cc(-c2ccncc2)nc2ccc(Cl)cc12
active: growth inhibition [4] 97%
inactive: growth inhibition [1] 27% | inhibition [2] 17% | inhibition [3] 0% | outcome [5] | outcome [6] | outcome [7] | outcome [8]

CC(CN(C)C)C(=O)Nc1cccc(-c2cccc(-c3nc4ccc(F)cc4[nH]3)c2)c1 (stereo not given)
inactive: inhibition [2] 29% | inhibition [3] 5% | outcome [5] | outcome [6] | outcome [7] | outcome [8]
active: growth inhibition [1] 94% | growth inhibition [4] 101%

Nc1nc(N)c2c(Cc3ccc(Br)cc3)cccc2n1
active: growth inhibition [4] 99%
inactive: growth inhibition [1] 20% | inhibition [2] 28% | inhibition [3] 0% | outcome [5] | outcome [6] | outcome [7] | outcome [8]

CCc1cccc2c(C#N)cn(CC(=O)Nc3ccc(OC)cc3)c12
active: growth inhibition [1] 76% | growth inhibition [4] 97%
inactive: inhibition [2] -13% | inhibition [3] -3% | outcome [5] | outcome [6] | outcome [7] | outcome [8]

Cc1cccc(OC2CCN(c3ncc(C(=O)NCCCN4CCCC4=O)cc3Cl)CC2)c1
inactive: inhibition [2] 7% | inhibition [3] -2% | outcome [5] | outcome [6] | outcome [7] | outcome [8]
active: growth inhibition [1] 95% | growth inhibition [4] 96%

CNC(=O)C(NC(=O)c1ccccc1C(=O)OC)c1ccccc1 (stereo not given)
active: growth inhibition [4] 96%
inactive: growth inhibition [1] 2% | inhibition [2] 4% | inhibition [3] 3% | outcome [5] | outcome [6] | outcome [7] | outcome [8]

O=S(=O)(Nc1cccc(CCN2CCC(N3CCCCC3)CC2)c1)c1ccc(Oc2ccccc2)cc1
active: growth inhibition [4] 100%
inactive: growth inhibition [1] 25% | inhibition [2] 28% | inhibition [3] 0% | outcome [5] | outcome [6] | outcome [7] | outcome [8]

COc1ccccc1-c1csc(C(=O)NCC2CCN(Cc3ccc(C(C)C)cc3)C2)c1 (stereo not given)
active: growth inhibition [4] 81%
inactive: growth inhibition [1] 6% | inhibition [2] 24% | inhibition [3] 1% | outcome [5] | outcome [6] | outcome [7] | outcome [8]

CCNc1cc(C(=O)N[C@@H](Cc2ccccc2)[C@H](O)CN[C@H]2CCc3ccccc32)cc(N2CCCC2=O)c1
inactive: inhibition [2] 8% | inhibition [3] 3% | outcome [5] | outcome [6] | outcome [7] | outcome [8]
active: growth inhibition [1] 99% | growth inhibition [4] 98%

NCc1ccc(-c2cccc(CNC3CCN(Cc4ccccc4)CC3)c2)cc1
inactive: inhibition [2] 24% | inhibition [3] -7% | outcome [5] | outcome [6] | outcome [7] | outcome [8]
active: growth inhibition [1] 50% | growth inhibition [4] 100%

C=C[C@H]1CN(CCCCCCC)CC[C@H]1CC(=O)Nc1cnnc2ccc(OC)cc12
active: growth inhibition [1] 100% | growth inhibition [4] 101%
inactive: inhibition [2] 12% | inhibition [3] 3% | outcome [5] | outcome [6] | outcome [7] | outcome [8]

O=C(NCCOc1ccccc1)[C@H](Cc1ccccc1)Nc1ccnc(NCC2CCCCC2)n1
inactive: inhibition [3] 5% | outcome [5] | outcome [6] | outcome [7] | outcome [8]
active: growth inhibition [1] 73% | inhibition [2] 80% | growth inhibition [4] 96%

O=C(CCC1CCCC1)N(Cc1ccc(-c2ccc(CNCCc3ccccc3)cc2)cc1)C1CCCNC1 (stereo not given)
active: growth inhibition [1] 71% | inhibition [2] 99% | growth inhibition [4] 90%
inactive: inhibition [3] -2% | outcome [5] | outcome [6] | outcome [7] | outcome [8]

Cc1onc(-c2ccccc2)c1-c1nc(NCc2ccccc2Cl)no1
inactive: inhibition [2] 2% | inhibition [3] -3% | outcome [5] | outcome [6] | outcome [7] | outcome [8]
active: growth inhibition [1] 92% | growth inhibition [4] 99%

Cc1nc2nc(N)nc(N)c2c(C)c1Cc1cccc(C(N)=O)c1
inactive: growth inhibition [1] -1% | inhibition [3] 5% | outcome [5] | outcome [6] | outcome [7] | outcome [8]
active: inhibition [2] 59% | growth inhibition [4] 91%

NC1=NC2(CCCCC2)N(OCC2CCCCC2)C(N)=N1
active: inhibition [2] 70% | growth inhibition [4] 96%
inactive: growth inhibition [1] 49% | inhibition [3] 0% | outcome [5] | outcome [6] | outcome [7] | outcome [8]

O=C(/C=C/c1cccc(C(F)(F)F)c1)NCCCCCN1CCC(c2c[nH]c3ccccc23)CC1
active: inhibition [2] 70% | growth inhibition [4] 90%
inactive: growth inhibition [1] 14% | inhibition [3] 0% | outcome [5] | outcome [6] | outcome [7] | outcome [8]

O=C(NCCNc1ccnc2cc(Cl)ccc12)c1ccccc1F
active: growth inhibition [1] 98% | growth inhibition [4] 99%
inactive: inhibition [2] 30% | inhibition [3] 0% | outcome [5] | outcome [6] | outcome [7] | outcome [8]

COC(=O)c1cccc(CNCc2cccc(-c3ccc(-c4nc5c(C)cccc5[nH]4)s3)c2)c1
inactive: inhibition [2] -4% | inhibition [3] 1% | outcome [5] | outcome [6] | outcome [7] | outcome [8]
active: growth inhibition [1] 65% | growth inhibition [4] 103%

Cc1cccc2[nH]c(-c3cccc(-c4ccc(NC(=O)Nc5ccc6c(c5)OCO6)cc4)c3)nc12
inactive: inhibition [3] -3% | outcome [5] | outcome [6] | outcome [7] | outcome [8]
active: growth inhibition [1] 86% | inhibition [2] 80% | growth inhibition [4] 101%

O=C(Nc1ccc(Cl)cc1)Nc1ccc(-c2cccc(-c3nc4ccccc4[nH]3)c2)cc1
active: growth inhibition [1] 78% | inhibition [2] 69% | growth inhibition [4] 100%
inactive: inhibition [3] -3% | outcome [5] | outcome [6] | outcome [7] | outcome [8]

CCC1N=C(N)N=C(N)N1OCc1ccc(Cl)c(Cl)c1 (stereo not given)
inactive: inhibition [3] -4% | outcome [5] | outcome [6] | outcome [7] | outcome [8]
active: growth inhibition [1] 90% | inhibition [2] 54% | growth inhibition [4] 93%

Cc1cc(N2CCCCC2)nc2ccc(NC(=O)c3cccc([N+](=O)[O-])c3)cc12
inactive: inhibition [2] 9% | inhibition [3] 2% | outcome [5] | outcome [6] | outcome [7] | outcome [8]
active: growth inhibition [1] 99% | growth inhibition [4] 95%

OCC1CCN(Cc2ccc(-c3ccc(-c4nc5ccc(C(F)(F)F)cc5[nH]4)s3)cc2)CC1
inactive: inhibition [2] 35% | inhibition [3] -2% | outcome [5] | outcome [6] | outcome [7] | outcome [8]
active: growth inhibition [1] 90% | growth inhibition [4] 102%

CC(C)(C)C1CC(=O)C[C@@H]2C(=O)N(C3CCCCC3)C(=O)[C@H]12 (stereo not given in full)
inactive: growth inhibition [1] 27% | inhibition [2] -2% | inhibition [3] -2% | outcome [5] | outcome [6] | outcome [7] | outcome [8]
active: growth inhibition [4] 97%

Cc1noc(C)c1-c1cccc(CNCc2cccc(-c3ccc(-c4nc5c(C)cccc5[nH]4)s3)c2)c1
active: growth inhibition [1] 75% | growth inhibition [4] 102%
inactive: inhibition [2] 22% | inhibition [3] 1% | outcome [5] | outcome [6] | outcome [7] | outcome [8]

NC(=O)c1cccc(CN2Cc3ccccc3OC3(CCN(Cc4c[nH]c5cnccc45)CC3)C2)c1
inactive: growth inhibition [1] 2% | inhibition [2] 9% | inhibition [3] -2% | outcome [5] | outcome [6] | outcome [7] | outcome [8]
active: growth inhibition [4] 94%

CC[C@H](C)CNC(=O)c1ccnc(-c2ccc(CN3CCC(N4CCCC4)CC3)cc2)c1
inactive: inhibition [2] 13% | inhibition [3] -2% | outcome [5] | outcome [6] | outcome [7] | outcome [8]
active: growth inhibition [1] 84% | growth inhibition [4] 99%

CN(Cc1cccc(O)c1)C1CCCN(c2cc(NC(=O)c3ccc(F)cc3)ccn2)C1 (stereo not given)
active: growth inhibition [4] 91%
inactive: growth inhibition [1] 12% | inhibition [2] 8% | inhibition [3] -2% | outcome [5] | outcome [6] | outcome [7] | outcome [8]

O=C(Cn1c(CCc2cccc(F)c2F)nc(=O)c2cccnc21)N(Cc1ccc(-c2ccc(C(F)(F)F)cc2)cc1)C1CCN(C2CCOCC2)CC1
active: growth inhibition [1] 67% | inhibition [2] 100% | growth inhibition [4] 94%
inactive: inhibition [3] 1% | outcome [5] | outcome [6] | outcome [7] | outcome [8]

CN1CCN(c2ccc(Nc3ncc([N+](=O)[O-])c(Nc4ccccc4O)n3)cc2)CC1
active: growth inhibition [1] 97% | inhibition [2] 98% | growth inhibition [4] 100%
inactive: inhibition [3] -3% | outcome [5] | outcome [6] | outcome [7] | outcome [8]

Cc1nnc(-c2ccc3ccccc3c2)c2cn(-c3cccc([N+](=O)[O-])c3)nc12
inactive: inhibition [2] 29% | inhibition [3] 3% | outcome [5] | outcome [6] | outcome [7] | outcome [8]
active: growth inhibition [1] 67% | growth inhibition [4] 91%
